From PubChem BioAssay AID651718 (The Scripps Research Institute Molecular Screening Center, 2012)
Among all 360,000 compounds or so, about 2,700 (0.75%) were called active. The entries come from a sample that favours actives as a whole. Values without a mark were called inactive. Rule as the data show it: active = inhibition above about 4.5%; inactive = the rest.

System: Methionine sulfoxide reductase A (Bos taurus)
Assay: bovine MsrA enzyme inhibitors, primary screen, biochemical, absorbance, HTS (AID 651718);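 also: 0% = vehicle wells with enzyme and 100% = reference inhibitor wells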
Conditions: purified bovine MsrA, absorbance read-out; at 15.5 µM; active compounds read high

| Structure (SMILES) | inhibition |
| --- | --- |
| COC1C(O)C(C)OC(OC2CCC3(C=O)C(CCC4C3CCC3(C)C(C5=CC(=O)OC5)CCC43O)C2)C1O (stereo not given) | 0.09% |
| COc1cc(OC)cc(C(=O)NCCN2CCC3(CC2)C(=O)NCN3c2ccccc2)c1 | 0% |
| COc1ccc(C(=O)C2CCCN(Cc3ccc(C)s3)C2)cc1OC (stereo not given) | 4.73% (active) |
| COc1cccc(CN2CCCC(C(=O)c3ccccc3SC)C2)c1O (stereo not given) | 1.68% |
| COc1ccc2c(c1)[C@@]13CCCCC1[C@@H](C2)NCC3 (stereo not given in full) | 0.27% |
| CCCCC(=O)N/N=C/c1c(O)n(CC)c(=S)n(CC)c1=O | 5.43% (active) |
| CCN(CC)C(=O)[C@@H]1C=C2c3cccc4[nH]c(Br)c(c34)C[C@H]2N(C)C1 | 0% |
| Cc1ccc(CN2CCCC(C(=O)c3ccc4c(c3)OCO4)C2)cc1C (stereo not given) | 0.84% |
| Brc1ccc2c(c1)CNCc1cnnn1-2 | -0.08% |
| CS(=O)(=O)N1CCC2CCNC2C1 (stereo not given) | 0.9% |
| CCOc1ccc(-c2cc(C)[n+](CCN(CC)CC)c(-c3ccc(OCC)cc3)c2)cc1 | 5.24% (active) |
| CCC(C)NC1(c2ccccc2)CCCCC1 (stereo not given) | -0.91% |
| Clc1ccc([C@@H]2CC3CCC2N3)cn1 (stereo not given in full) | -0.82% |
| Cc1cc(N2CCNC[C@@H]2C)ccc1N1CC[C@H](O)C1 | 0% |
| O=S(=O)(c1ccccc1)N1CCC2CCNC2C1 (stereo not given) | -0.74% |
